Measurements: the supplement of paper PMC12297408
A number with no mark means an inactive call.

Tested on: Plasmodium falciparum NF54/iGP1_RE9H ulg8 stage V gametocytes
Experiment: gametocyte viability (luciferase signal relative to DMSO control) (% of DMSO control); higher = less gametocytocidal activity, active = 50 or less
Conditions: exposure time: 72 h
How it was run: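 Compounds from 10 mM DMSO stocks were spotted at nanolitre scale into 96-well plates, and day-12 stage V NF54/iGP1_RE9Hulg8 gametocytes (~2.5% gametocytemia, 3% hematocrit; medium with 0.5% Albumax II) were added to reach 10 µM or 1 µM, one well per concentration. The plates were kept at 37 °C for 72 h. Luminescence was then read on an IVIS Lumina II after mixing 90 µl of culture with 10 µl D-luciferin (30 mg/ml). Viability values are relative to the plate's mean DMSO vehicle signal.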

CC(=O)c1c(O)c(C)c(O)c(Cc2c(O)c3c(c(C(=O)/C=C/c4ccccc4)c2O)OC(C)(C)C=C3)c1O [Rottlerin]
gametocyte viability (concentration: 1 µM): 100
gametocyte viability (concentration: 10 µM): 96.9

N#CC(C#N)=Cc1ccc(O)c(O)c1
gametocyte viability (concentration: 1 µM): 99
gametocyte viability (concentration: 10 µM): 104

CC(C)(C)c1cc(C=C(C#N)C#N)cc(C(C)(C)C)c1O
gametocyte viability (concentration: 1 µM): 101
gametocyte viability (concentration: 10 µM): 110

CN[C@@H]1C[C@H]2O[C@@](C)([C@@H]1OC)n1c3ccccc3c3c4c(c5c6ccccc6n2c5c31)C(=O)NC4 [Staurosporine]
gametocyte viability (concentration: 1 µM): 110
gametocyte viability (concentration: 10 µM): 27.1 (active)

COC[C@H]1OC(=O)c2coc3c2[C@@]1(C)C1=C(C3=O)[C@@H]2CCC(=O)[C@@]2(C)C[C@H]1OC(C)=O [Wortmannin]
gametocyte viability (concentration: 1 µM): 91.8
gametocyte viability (concentration: 10 µM): 89.3

CCN1CCN(C(=O)Cc2ccc(Nc3ncc(F)c(Nc4ccc(C(=O)Nc5ccccc5Cl)cc4)n3)cc2)CC1 [Aurora A Inhibitor I]
gametocyte viability (concentration: 1 µM): 110
gametocyte viability (concentration: 10 µM): 82.7

N#CC(C#N)=Cc1ccc([N+](=O)[O-])c(O)c1
gametocyte viability (concentration: 1 µM): 107
gametocyte viability (concentration: 10 µM): 102

N#CC(C#N)=Cc1cc(O)c(O)c(O)c1
gametocyte viability (concentration: 1 µM): 104
gametocyte viability (concentration: 10 µM): 97.9

N#C/C(=C\c1ccc(O)c(O)c1)C(N)=S
gametocyte viability (concentration: 1 µM): 101
gametocyte viability (concentration: 10 µM): 101

O=c1[nH]c2ccc(Cl)cc2c(N[C@@H]2CN3CCC2CC3)c1-c1nc2ccccc2[nH]1
gametocyte viability (concentration: 1 µM): 112
gametocyte viability (concentration: 10 µM): 120

Cc1ccccc1-n1c(Cn2cnc3c(N)ncnc32)nc2cccc(C)c2c1=O
gametocyte viability (concentration: 1 µM): 101
gametocyte viability (concentration: 10 µM): 96.9

N#CC(C#N)=Cc1cc(O)c(O)c([N+](=O)[O-])c1
gametocyte viability (concentration: 1 µM): 103
gametocyte viability (concentration: 10 µM): 101

Cc1ccccc1-n1c(Cn2ncc3c(N)ncnc32)nc2cccc(C)c2c1=O
gametocyte viability (concentration: 1 µM): 94.7
gametocyte viability (concentration: 10 µM): 104

CC1=C(O)C(=O)[C@@H]2O[C@@H]2C1=O [Terreic acid]
gametocyte viability (concentration: 1 µM): 98.4
gametocyte viability (concentration: 10 µM): 64.8

Cn1cc(C2=C(c3cn(C4CCN(Cc5ccccn5)CC4)c4ccccc34)C(=O)NC2=O)c2ccccc21
gametocyte viability (concentration: 1 µM): 100
gametocyte viability (concentration: 10 µM): 109

OC[C@H]1O[C@@H](n2cnc3cc(Cl)c(Cl)cc32)[C@H](O)[C@@H]1O [5,6-dichloro-1-β-D-ribofuranosylbenzimidazole]
gametocyte viability (concentration: 1 µM): 112
gametocyte viability (concentration: 10 µM): 119

C/C(O)=C(\C#N)C(=O)Nc1cc(Br)ccc1Br
gametocyte viability (concentration: 1 µM): 110
gametocyte viability (concentration: 10 µM): 101
